According to PubChem BioAssay (Tox21):
Results filed as inconclusive are left out. Active and inactive are the calls of the source. Unless noted, calls follow the shape of the dose curve; as a rule, active = well fitted curve in the direction sought with a large enough effect in the repeat runs; inconclusive = weak or mixed curves; inactive = no such curve, though single readings can be large; an effect the other way counts as inactive or inconclusive.

Assays:
[1] = qHTS RealTime-Glo MT Cell Viability Assay in HEK293 cells - 24 hour (AID 1224886); also: top concentration of the series differs between compounds; nearly all actives have a fitted effect of over 50% in size
How it was run: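 Nonlytic real-time viability readout: viable cells convert prosubstrate to NanoLuc substrate, giving luminescence proportional to live cell number. HEK293, 600 cells/well, compound added after 5 h, continuous culture at 37 C.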

[2] = qHTS RealTime-Glo MT Cell Viability Assay in HEK293 cells - 8 hour (AID 1224887); also: top concentration of the series differs between compounds; nearly all actives have a fitted effect of over 50% in size
How it was run: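 Tox21 screen in HEK293 using RealTime-Glo MT chemistry, with cells and reagent co-dispensed. Luminescence proportional to viable cell number was captured at intervals during 40 h compound exposure at 37 C.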

[3] = A CellTox Green Cytotoxicity Assay to monitor cytotoxicity in HEK293 cells - 16 hour (AID 1224888); also: nearly all actives have a fitted effect of over 35% in size
How it was run: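 Seeding of HEK293 cells together with cytotoxicity dye preceded a 5 h incubation at 37 C/5% CO2. Test compounds in DMSO were then added and fluorescence monitored across 40 h.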

[4] = qHTS RealTime-Glo MT Cell Viability Assay in HepG2 cells - 0 hour (AID 1224889); also: nearly all actives have a fitted effect of over 50% in size
How it was run: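 Luminescence read-out: viable HepG2 cells reduce a prosubstrate to a NanoLuc substrate, giving a signal proportional to live cell number. Reads taken at 0, 8, 16, 24, 32 and 40 h of compound exposure at 37 C.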

[5] = A CellTox Green Cytotoxicity Assay to monitor cytotoxicity in HepG2 cells - 8 hour (AID 1224890); also: nearly all actives have a fitted effect of over 45% in size
How it was run: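 Nonlytic assay: viable cells exclude the dye, so fluorescence scales with cell death. HepG2 at 600 cells/well, compounds added after 5 h, signal read across 40 h.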

[6] = qHTS assay to identify small molecule antagonists of the estrogen receptor alpha (ER-alpha) signaling pathway using the BG1 cell line in the presence of 0.1 nM 17-beta-estradiol - cell viability counter screen (AID 1259241); also: nearly all actives have a fitted effect of over 40% in size
How it was run: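 VM7Luc4E2, 4,000 cells/well, phenol red-free medium + 10% charcoal-stripped FBS; 24 hr plating; cpd + 0.1 nM E2 final, 22 hr 37C/5% CO2; CellTiter-Fluor 30 min, fluorescence.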

[7] = qHTS assay to identify small molecule antagonists of the androgen receptor (AR) signaling pathway using the MDA cell line in the presence of 0.5 nM R1881 - cell viability counter screen (AID 1259242); also: nearly all actives have a fitted effect of over 45% in size
How it was run: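 R1881 at 0.5 nM final stimulated MDA-kb2 cells during 16 hr compound treatment at 37C. Cytotoxicity read: CellTiter-Fluor fluorescence after 30 min.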

[8] = target: Estrogen receptor (Homo sapiens) (UniProt P03372); assay: qHTS assay to identify small molecule antagonists of the estrogen receptor alpha (ER-alpha) signaling pathway using the BG1 cell line in the presence of 0.1 nM 17-beta-estradiol (AID 1259244); also: nearly all actives have a fitted effect of over 50% in size
How it was run: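 VM7Luc4E2; 4xERE-luciferase; 0.1 nM E2 final; 22 h co-incubation, 37C; ONE-Glo luminescence after 30 min at room temperature.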

[9] = qHTS assay to identify small molecule HDAC inhibitors (AID 1259364);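 also: wild-type HCT-116 cells with endogenous class I/II HDAC activity; top concentration of the series differs between compounds; nearly all actives have a fitted effect of over 45% in size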
How it was run: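 Relative class I and II HDAC activity is taken from the luminogenic signal in HCT-116 cells, with compound exposure 2 hr and reagent development 30 min at room temperature.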

[10] = qHTS assay to identify small molecule HDAC inhibitors - cell viability counter screen (AID 1259365)
How it was run: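 Luminescence from CellTiter-Glo, developed 30min at room temperature, reports viability of wild-type HCT-116 cells treated 2hr with compounds at 37 C and 5% CO2 after overnight plating.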

[11] = qHTS assay to identify small molecule agonists of the sonic hedgehog signaling (Shh) pathway - cell viability counter screen (AID 1259366); also: nearly all actives have a fitted effect of over 50% in size
How it was run: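 Cytotoxicity counter screen run in the same wells as the Shh reporter assay. NIH/3T3 cells carrying a Gli1 response element–driven luciferase were treated with DMSO-dissolved compounds for 24hr, and live-cell protease activity was measured with CellTiter-Fluor.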

[12] = qHTS assay to identify small molecule antagonists of the sonic hedgehog signaling (Shh) pathway - cell viability counter screen (AID 1259367); also: nearly all actives have a fitted effect of over 55% in size
How it was run: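 NIH/3T3-derived Gli1-Luc reporter cells (2,000 per well) rested 4 hr at 37 C, then received DMSO compounds plus conditioned medium. After 23 hr of treatment, CellTiter-Fluor was added for 1 hr at 37C and fluorescence read.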

[13] = qHTS assay to identify small molecule agonists of the sonic hedgehog signaling (Shh) pathway (AID 1259368; calls by dose curve;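 also: NIH/3T3-derived 3T3Gli1-Luc cells carrying a stable Gli1-driven firefly luciferase reporter; series mostly up to about 92 µM; nearly all actives have a fitted effect of over 15% in size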)
How it was run: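 Mouse fibroblast (NIH/3T3) reporter cells with stably integrated Gli1-Luc were treated 24 hr with compound; firefly luciferase luminescence served as the read-out.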

[14] = qHTS assay to identify small molecule antagonists of the sonic hedgehog signaling (Shh) pathway (AID 1259369; calls by dose curve; also: nearly all actives have a fitted effect of over 45% in size)
How it was run: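 Conditioned medium drives Shh signalling in 3T3Gli1-Luc cells; compounds in DMSO co-applied, 24hr at 37 C, then luciferase luminescence.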

[15] = target: Estrogen receptor beta (Homo sapiens) (UniProt Q92731); assay: qHTS assay to identify small molecule agonists of the estrogen receptor beta (ER-beta) signaling pathway (AID 1259377; active = well fitted activation curve with a large enough effect in the signal ratio in the repeat runs, not every such curve was filed as active; the % refers to the signal ratio)
How it was run: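 HEK293T ER-beta-UAS-bla; 2% charcoal-stripped FBS; cells pre-incubated 6 hr, compound 16 hr, 37C/5% CO2; LiveBLAzer B/G FRET substrate 2 h RT; fluorescence intensity read.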

[16] = target: Estrogen receptor beta (Homo sapiens) (UniProt Q92731); assay: qHTS assay to identify small molecule antagonists of the estrogen receptor beta (ER-beta) signaling pathway (AID 1259378; active = well fitted inhibition curve with a large enough effect in the signal ratio in the repeat runs, not every such curve was filed as active; the % refers to the signal ratio)
How it was run: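 ER-beta-UAS-bla HEK293T (GripTite) cells in 2% charcoal-stripped FBS medium were preincubated 6 hr at 37C, dosed with compound, then stimulated with 1 nM E2 (final) for 16 hr; beta-lactamase reporter read by B/G FRET fluorescence after 2 hr substrate loading.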

[17] = qHTS assay to identify small molecule agonists of the androgen receptor (AR) signaling pathway in the presence of an antagonist - cell viability counter screen (AID 1259379);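 also: MDA-kb2 human breast cancer cells carrying an MMTV luciferase reporter; series mostly up to about 92 µM; nearly all actives have a fitted effect of over 25% in size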
How it was run: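 A CellTiter-Fluor read-out measured viability of MDA-kb2 reporter cells (MMTV promoter with AR and GR response elements). Treatment: nilutamide 3.0uM final with compounds at 15 concentrations, 16 hr, 37C, 0% CO2.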

[18] = qHTS assay to identify small molecule agonists of the estrogen receptor beta (ER-beta) signaling pathway - cell viability counter screen (AID 1259380); also: nearly all actives have a fitted effect of over 30% in size
How it was run: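 Cells used were ER-beta-UAS-bla HEK293T in medium with 2% charcoal-stripped FBS. They were treated for 16 hr at 37C. Viability came from CellTiter-Glo luminescence.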

Measured: Potency

Sequence of Estrogen receptor beta (Homo sapiens) (Q92731 whole entry, looked up): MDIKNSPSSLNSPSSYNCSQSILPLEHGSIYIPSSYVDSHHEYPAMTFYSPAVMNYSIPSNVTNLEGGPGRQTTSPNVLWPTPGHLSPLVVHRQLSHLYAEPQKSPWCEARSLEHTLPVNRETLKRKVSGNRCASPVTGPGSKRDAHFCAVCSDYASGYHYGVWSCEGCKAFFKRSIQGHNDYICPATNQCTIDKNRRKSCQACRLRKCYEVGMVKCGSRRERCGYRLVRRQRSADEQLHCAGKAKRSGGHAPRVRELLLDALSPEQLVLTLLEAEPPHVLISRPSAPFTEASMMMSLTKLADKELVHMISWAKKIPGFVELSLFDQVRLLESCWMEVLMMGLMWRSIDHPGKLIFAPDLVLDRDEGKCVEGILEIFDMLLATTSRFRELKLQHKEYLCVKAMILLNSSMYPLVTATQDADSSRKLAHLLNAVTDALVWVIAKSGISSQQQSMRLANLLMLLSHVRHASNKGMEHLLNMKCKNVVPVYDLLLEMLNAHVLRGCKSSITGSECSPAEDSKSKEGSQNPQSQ
Sequence of Estrogen receptor (Homo sapiens) (P03372 whole entry, looked up): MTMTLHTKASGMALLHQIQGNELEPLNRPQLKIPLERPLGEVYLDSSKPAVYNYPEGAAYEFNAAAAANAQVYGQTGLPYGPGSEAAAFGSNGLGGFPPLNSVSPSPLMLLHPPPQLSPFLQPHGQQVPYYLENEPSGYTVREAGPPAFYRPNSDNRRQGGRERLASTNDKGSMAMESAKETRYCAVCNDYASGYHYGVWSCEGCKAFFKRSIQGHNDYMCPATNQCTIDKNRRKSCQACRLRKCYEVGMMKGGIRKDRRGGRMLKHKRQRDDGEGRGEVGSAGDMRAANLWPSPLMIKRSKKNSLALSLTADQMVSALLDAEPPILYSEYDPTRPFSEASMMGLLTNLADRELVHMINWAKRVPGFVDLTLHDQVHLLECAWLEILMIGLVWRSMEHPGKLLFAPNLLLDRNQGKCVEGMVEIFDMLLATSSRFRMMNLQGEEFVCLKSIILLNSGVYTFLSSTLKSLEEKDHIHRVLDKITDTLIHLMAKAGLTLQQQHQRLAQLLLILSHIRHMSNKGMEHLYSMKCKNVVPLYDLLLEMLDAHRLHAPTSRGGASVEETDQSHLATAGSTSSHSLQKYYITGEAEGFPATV

CCCSSCCC
inactive: all assays above

CC1OCCC1=O (stereo not drawn)
inactive: all assays above

CSc1cnccn1
not listed: [16]
inactive: all other assays above

CCOc1cccc(N)c1
not listed: [10] | [16]
inactive: all other assays above

c1ccc2cnccc2c1
not listed: [15] | [16]
inactive: all other assays above

CCCCOC(=O)[C@H](C)O
not listed: [12] | [15] | [16]
inactive: all other assays above

CC1CC(=O)CC(C)(C)C1 (stereo not drawn)
not listed: [12] | [15] | [16] | [18]
inactive: all other assays above

Cc1c(Cl)cccc1Cl
not listed: [12] | [15]
inactive: all other assays above

CCCCOC(=O)C(C)O (stereo not drawn)
not listed: [15] | [16]
inactive: all other assays above

C/C(=C1\CCOC(=O)S1)N(C=O)Cc1cnc(C)nc1N
not listed: [15]
inactive: all other assays above

CCCCCCCCCCOC(C)=O
not listed: [15] | [16]
inactive: all other assays above

CCCCOCC(C)O (stereo not drawn)
not listed: [15] | [16]
inactive: all other assays above

CCN(CC)CCN
not listed: [12] | [18]
inactive: all other assays above

CN(C)CCCCl
not listed: [15] | [16]
inactive: all other assays above

C[Si]1(C)O[Si](C)(C)O[Si](C)(C)O[Si](C)(C)O[Si](C)(C)O1
not listed: [15] | [16]
inactive: all other assays above

Fc1ccccc1
not listed: [15] | [16] | [18]
inactive: all other assays above
